S1P2 blocker: blocks the human S1P2 receptor | cell-based S1P2 antagonist assay, inhibition at 5 uM | inhibition, % at 5 µM | actives 0.21% (n = 97,000) | AID 736; in the data active = inhibition above about 45%;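 also: CRE beta-lactamase reporter cells expressing human S1P2 stimulated with S1P; 0% = agonist at EC80 alone and 100% = agonist plus reference antagonist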
Target sequence (O95136 whole entry, looked up): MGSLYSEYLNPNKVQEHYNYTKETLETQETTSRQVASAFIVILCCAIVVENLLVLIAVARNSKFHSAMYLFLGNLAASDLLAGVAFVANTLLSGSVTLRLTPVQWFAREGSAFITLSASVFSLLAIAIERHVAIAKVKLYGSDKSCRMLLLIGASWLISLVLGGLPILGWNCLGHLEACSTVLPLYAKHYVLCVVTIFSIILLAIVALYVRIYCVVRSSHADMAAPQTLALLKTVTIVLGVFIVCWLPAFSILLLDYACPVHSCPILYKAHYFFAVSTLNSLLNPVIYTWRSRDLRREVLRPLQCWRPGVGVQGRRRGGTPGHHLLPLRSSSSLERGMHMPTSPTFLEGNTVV
S1P2 ag: activates the human S1P2 receptor; O95136; S1P2-expressing cell line, agonist reporter read-out; activation, % at 4.5 µM; actives 0.46% (n = 97,000); in the data active = activation above about 16%;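 also: 0% = vehicle low control and 100% = maximal reference agonist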
GALR2 antag: GALR2 (human) receptor antagonism. inhibition, % at 4 µM. O43603. GALR2-expressing cells, antagonist mode. actives 0.39% (n = 140,000);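 also: cells stimulated with galanin 1-16 at roughly its EC80; 0% = agonist challenge control and 100% = basal control without agonist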
Target sequence (O43603 whole entry, looked up): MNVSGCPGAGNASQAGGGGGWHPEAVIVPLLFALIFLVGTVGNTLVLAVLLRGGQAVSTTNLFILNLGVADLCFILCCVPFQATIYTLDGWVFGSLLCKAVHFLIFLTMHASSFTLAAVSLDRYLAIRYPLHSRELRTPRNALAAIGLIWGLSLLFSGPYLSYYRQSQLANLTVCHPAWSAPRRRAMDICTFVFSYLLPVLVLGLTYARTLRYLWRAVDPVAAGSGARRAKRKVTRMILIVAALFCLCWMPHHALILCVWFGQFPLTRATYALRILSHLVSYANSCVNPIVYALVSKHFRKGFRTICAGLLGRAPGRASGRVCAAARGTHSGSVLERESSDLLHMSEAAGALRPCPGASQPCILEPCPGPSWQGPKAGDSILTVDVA
MT1-MMP txn act: MT1-MMP promoter transcription activation | HT1080 MT1-MMP promoter luciferase reporter, luminescence, overnight; active compounds read high | activation factor at 10 µM | actives 0.16% (n = 86,000);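 active = activation factor of at least 2 for MT1-MMP transcription at 10 µM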
Smad3 inh: Smad3 (human) transcription factor binding inhibition; TR-FRET Smad3/Dy647-FoxH1 peptide binding, europium anti-His; actives 0.29% (n = 88,000); inhibition, % at 25 µM; AID 630;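 active = compounds that reduce the energy-transfer binding signal between the protein and its labelled peptide by more than half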;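 also: 0% = Smad3 plus labelled peptide maximal FRET and 100% = peptide-only background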
GALR2 agonist: GALR2 (human) receptor agonism; O43603; activation, % (concentration not given with the values); actives 0.48% (n = 140,000); GALR2-expressing cells, agonist activation read-out; in the data active = activation above about 5%, passing the limit was not always enough;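 also: 0% = vehicle buffer wells and 100% = reference agonist at full effect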
GALR2 ant conf: confirmation of human galanin receptor 2 (GALR2) antagonists; shares compounds with GALR2 antag; GALR2-expressing cells, antagonist mode, inhibition; inhibition, % at 4 µM; actives 60% (n = 480);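 also: cells stimulated with galanin at about its EC80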
BLA inh counter: inhibits beta-lactamase reporter in GALR2 antagonist counterscreen; shares compounds with GALR2 antag; CHO NFAT-BLA reporter, beta-lactamase FRET, thapsigargin-stimulated; inhibition, % at 4.2 µM; actives 36% (n = 480); AID 867;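 active = inhibition above the mean inhibition across tested compounds plus 3 SD, cut at about 27% in these data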;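 also: 0% = 500 nM thapsigargin stimulated wells and 100% = unstimulated BSA only wells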
* hit, by the source's call; nt = no result shown. Shown are actives, neighbours in structure and some others; about 1.4% of the full set was active somewhere. Rule as the data show it, unless noted: active = inhibition above about 27%; inactive = the rest.

SMILES | S1P2 blocker | S1P2 ag | GALR2 antag | MT1-MMP txn act | Smad3 inh | GALR2 agonist | GALR2 ant conf | BLA inh counter
N#CC1=C(N)Nc2nc3ccccc3n2C1c1ccc(Cl)cc1 (centres undefined) | nt | nt | 32* | nt | nt | -1 | 27* | 46*
O=C(O)C[C@H](Cc1ccccc1)C(=O)O | nt | nt | nt | nt | -2 | nt | nt | nt
O=c1cc(-c2cccs2)oc2ccc(Cl)cc12 | 4 | -2 | 4 | 1.5 | -7 | -1 | nt | nt
CCOC(=O)COc1ccc(/C=C/[N+](=O)[O-])c(OCC(=O)OCC)c1 | -13 | -1 | 27* | nt | nt | -2 | 31* | 14
O=C(CSc1n[nH]c(-c2ccccc2)n1)c1ccccc1 | -10 | -3 | -2 | 1.3 | 9 | -2 | nt | nt
CCOC(=O)c1ccc(NC(=O)Cn2ncc(Cl)c(Cl)c2=O)cc1 | nt | nt | 82* | nt | nt | 0 | 67* | 48*
CSc1nnc(-c2ccccc2)o1 | 19 | -4 | -7 | 1.2 | -4 | -2 | nt | nt
COc1cccc(N2CCN(c3ncnc4c3[nH]c3ccc(F)cc34)CC2C)c1 (centres undefined) | 105* | -4 | 51* | 0.3 | 3 | -2 | 72* | 58*
Cc1[nH]c2ccccc2c1-c1nc2ccccc2[nH]1 | nt | nt | 42* | 1.3 | 8 | -2 | 49* | 11
CC(C)=CCNc1ncnc2c1c(C#N)cn2[C@H]1O[C@H](CO)[C@@H](O)[C@@H]1O | nt | nt | nt | nt | -8 | nt | nt | nt
O=[N+]([O-])c1ccc(N2CCN(c3ccccc3O)CC2)c(Cl)c1 | nt | nt | -6 | nt | nt | 0 | nt | nt
Cc1cc(C)nc(SC2=CS(=O)(=O)c3ccccc32)n1 | -12 | -7 | 7 | 1.1 | 5 | -2 | nt | nt
O=C1C=C(NCc2ccccc2)CCC1 | nt | nt | -8 | nt | nt | 0 | nt | nt
Cc1cccc(NC(=O)Cc2noc3ccccc23)c1C | nt | nt | 0 | nt | nt | -2 | nt | nt
CC(C)(N)C(=O)N[C@@H]1C(=O)N2[C@H]1SC(C)(C)[C@H]2C(=O)O | nt | nt | nt | nt | 4 | nt | nt | nt
COc1ccc(NC(=O)c2cccs2)cc1 | 1 | -5 | 19 | 1.7 | 5 | -2 | nt | nt
Cc1nc([N+](=O)[O-])c(Sc2nc3ccccc3n2C)n1Cc1ccccc1 | nt | nt | 31* | nt | nt | 0 | 23 | 6
COc1ccc(/C(C)=N/NC(=O)c2nc(C)cc(C)n2)cc1 | -10 | -4 | -5 | nt | 6 | 1 | nt | nt
O=C(CSc1nncs1)N1c2ccccc2Sc2ccccc21 | nt | nt | 29* | 1.1 | -2 | -1 | 20 | 2
Cc1ccc(S(=O)(=O)N[C@H](C(=O)Oc2ccc3c(C(F)(F)F)cc(=O)oc3c2)c2ccccc2)cc1 | 58* | -8 | 44* | nt | nt | -1 | 22 | 36*
COc1cccc(/C=N/NC(=O)c2cc(-c3cccn3C)n[nH]2)c1O | nt | nt | 28* | nt | nt | -2 | 27* | 12
Cc1c(C)c(C)c(CC2(C)CSC2)c(CC2(C)CSC2)c1C | nt | nt | nt | nt | 5 | nt | nt | nt
O=C(COC(=O)c1ccccc1C(=O)c1ccc(Cl)cc1)NCCc1ccccc1 | nt | nt | 7 | nt | nt | -1 | nt | nt
Cc1ccccc1-n1c(CSC(=N)N)nc2ccccc2c1=O | -6 | -5 | 31* | nt | nt | -2 | 10 | 11
CSc1ncccc1C(=O)Nc1nc2c(C)cccc2s1 | nt | nt | 29* | nt | nt | -2 | 28* | 13
SMILES | S1P2 blocker | S1P2 ag | GALR2 antag | MT1-MMP txn act | Smad3 inh | GALR2 agonist | GALR2 ant conf | BLA inh counter
COC(=O)c1ccc(C(NC(=O)OCc2ccccc2)/C(C)=C/[C@@H](C)C(=O)O)cc1 (some centres undefined) | nt | nt | nt | 1.2 | nt | nt | nt | nt
O=C(NCc1cccnc1)/C(=C/c1ccc(-c2cccc(C(F)(F)F)c2)o1)NC(=O)c1ccccc1 | -4 | -3 | 9 | nt | nt | -2 | nt | nt
CCOc1ccc(C2=CS/C(=C(\C#N)c3nnc4n3CCCCC4)N2CC)cc1 | -11 | 1 | -8 | 0.9 | 11 | 2 | nt | nt
COc1ccccc1OC(C)C(=O)Nc1nc(-c2ccc(S(=O)(=O)N3CCOCC3)cc2)cs1 (centres undefined) | 9 | -8 | 1 | 1 | -2 | -3 | nt | nt
Cc1ccc(NC(=O)/C=C/c2ccco2)nc1 | nt | nt | 34* | nt | nt | 0 | 23 | 48*
Cc1ccc(-c2cc(C(=O)N(C)Cc3cnn(C)c3C)c3cc(Br)ccc3n2)cc1 | nt | nt | 28* | nt | nt | 0 | 24 | 6
O=C1C=C(NC2=CC3OC(c4ccccc4)OCC3OC2=O)CCC1 (centres undefined) | nt | nt | 70* | nt | nt | -1 | 84* | 74*
Cc1cnc(NC(=O)Cc2c[nH]c3ccccc23)s1 | 10 | -7 | 33* | 1.5 | -8 | -3 | 25 | 5
COc1ccc(C(=O)/C(=C\c2ccco2)N2C=CC=CC2=C(C#N)C#N)cc1 | 40 | 2 | 42* | nt | nt | -1 | 52* | 49*
Clc1ccc(CCNc2nc3ccccc3s2)cc1 | -1 | -3 | -1 | 1 | 0 | -3 | nt | nt
CCc1ccccc1NC(=O)CN(C)C(=O)Cn1ncc(Cl)c(Cl)c1=O | nt | nt | 78* | nt | nt | -2 | 75* | 23
COc1ccccc1Nc1nc(-c2c(C)[nH]c3ccccc23)cs1 | nt | nt | 30* | nt | nt | 2 | 18 | 15
O=C1C=C(Nc2ccccc2O)c2ccccc2C1=O | 5 | -8 | 28* | 1 | 14 | -2 | 15 | 29*
Cc1cccc(Cl)c1NC[C@H](O)CN1CCN(C)CC1 | nt | nt | nt | nt | 0 | nt | nt | nt
Cc1ccc2nc3c(cc(C#N)c(=O)n3CCN3CCOCC3)c(=O)n2c1 | nt | nt | nt | 1 | -2 | nt | nt | nt
CC(C)(C)c1ccc(S(=O)(=O)Nc2cccnc2)cc1 | 23 | -6 | 8 | 1 | -1 | -2 | nt | nt
O=C(N/N=C/C(Br)=C/c1ccccc1)c1n[nH]c2c1CCC2 | 15 | 0 | 37* | 0.9 | 9 | 0 | 33* | 60*
COc1ccc(CC(=O)Nc2cccc(S(=O)(=O)N3CCCCCC3)c2)cc1OC | nt | nt | 28* | nt | nt | -1 | 16 | 9
O=C(O)/C=C(/CC(=O)O)C(=O)O | nt | nt | nt | nt | 14 | nt | nt | nt
O=C1C=CC(=O)C(C2=C3C(=O)N(CCc4ccccc4)CC(=O)N3CCC2)=C1 | nt | nt | 39* | nt | nt | 0 | 60* | 81*
CC(=O)NC1=NN(C(C)=O)C(C)(CS(=O)(=O)c2ccc(Cl)cc2)S1 (centres undefined) | -1 | -5 | 2 | 1.2 | 0 | -2 | nt | nt
CC(C)NC(=O)CSc1nncn1-c1ccccc1 | nt | nt | 27* | 1 | -1 | -1 | 12 | 10
O[C@H](C[C@@H]1CCCCN1)c1ccc2c(c1)oc1ccccc12 | nt | nt | nt | nt | 3 | nt | nt | nt
COc1ccc2c(Cc3c4ccccc4cc4ccccc34)cncc2c1O | nt | nt | nt | nt | 22 | nt | nt | nt
O=C(O)[C@@H]1[C@H](C(=O)Nc2ncccn2)[C@@H]2C=C[C@H]1O2 | nt | nt | nt | nt | -1 | nt | nt | nt
CC(C)OC(=O)CSc1nc2ccccc2s1 | -24 | -4 | 34* | 1.1 | 2 | -3 | 6 | 15
